Bioassay records deposited in PubChem BioAssay by National Center for Advancing Translational Sciences (NCATS).
KB-3-1 cytotox: KB-3-1 parental cell cytotoxicity. KB-3-1 viability, CellTiter-Glo ATP luminescence, 72 h. Potency, µM (series often up to 46.1 µM), most hits filed as cytotoxic. 1.4% of 400,000 active; note: % is set by controls: 0 for no effect and ±100 for the full control effect; nearly all actives have a fitted effect of over 60% in size
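Multi-concentration cytotoxicity screen in KB-3-1 cells grown in DMEM lacking phenol red with 10% FBS. After 72 h at 37 °C with compound, ATP-dependent luminescence was recorded.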
MCF10A rereplic: inducers of DNA re-replication in MCF 10A breast cells. MCF 10A DNA re-replication, Hoechst nuclear intensity, 48 h. Potency, µM (highest dose often 46.1 µM), without a hit: at the highest dose activity, positive = re-replication, hits mostly activators. 2.9% of 350,000 active; note: % of control where 0% means no effect; nearly all actives have a fitted effect of over 50% in size
SW480 rereplic: DNA re-replication induction in SW480 cells; SW480 DNA re-replication, Hoechst DNA content imaging, 48 h; Potency, µM (doses to about 46.1 µM), for the others: top-dose re-replication activation, hits mostly activators; 1.8% of 340,000 active; note: % of control where 0% means no effect; nearly all actives have a fitted effect of over 55% in size
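Image-based read-out: total Hoechst fluorescence of nuclei (405 nm excitation, 500-530 nm emission), with hits raising the fraction of high-intensity nuclei. SW480 colon cells incubated 48 hr with compounds at 37 C.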
KB-V1 MDR tox: KB-V1 MDR subline cytotoxicity; KB-V1 MDR cells viability, CellTiter-Glo, 72 h; Potency, µM (doses to about 46.1 µM), most hits filed as cytotoxic; 3.4% of 400,000 active; note: % is set by controls: 0 for no effect and ±100 for the full control effect; nearly all actives have a fitted effect of over 60% in size
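Compound-treated KB-V1 multidrug-resistant cells, 72 h, 37 degrees C; viability by CellTiter-Glo. Fitted qHTS curves give the values.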
HT1080NT lethal: kills 2HG-producing HT-1080-NT fibrosarcoma cells | AID 686970 | HT-1080-NT fibrosarcoma viability, CellTiter-Glo ATP luminescence, 48 h | 1.6% of 360,000 active | Potency, µM (doses to about 46.1 µM), inactives show top-dose activity, negative = less viability, most hits filed as cytotoxic;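 note: NT is the 2HG producing partner of a matched IDH1 knockdown line; 0% = DMSO-treated cells and -100% = media-only wells without cells; nearly all actives have a fitted effect of over 55% in size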
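Compounds were tested in concentration-response format on HT-1080-NT cells for 48 hours at 37 degrees C. Cell viability came from CellTiter-Glo luminescence; curves were classified by r2, response magnitude and activity.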
HT1080 IDH1KD tx: kills HT-1080 cells with IDH1 knockdown; Potency, µM (series often up to 46.1 µM), inactives show at the top dose activity, negative = toxicity, hits mostly cytotoxic; 2% of 360,000 active; AID 686971; HT-1080 IDH1 knockdown viability, ATP luminescence, 48 h;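 note: 0% = DMSO wells and -100% = cell-free medium wells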
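Knockdown cells (IDH1KD HT-1080) received compounds 2 h after plating at 750 cells/well and were kept 48 h at 37 °C in 5% FBS RPMI. A CellTiter-Glo luminescence read gave % activity for curve fitting.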
* hit, by the source's call; i = inactive; ? = inconclusive; nt = not tested or not shown. Sampled rows, rich in hits. Any-hit rate of the full collection: about 8%. Calls come from the whole dose curve; as a rule, active = well fitted curve in the direction sought with a large enough effect; inconclusive = small, poorly fitted or top-dose-only effect, or another doubt; inactive = no such curve, though single readings can be large; an effect the other way counts as inactive or inconclusive. Potency is the fitted concentration of half-maximal effect.

SMILES	KB-3-1 cytotox	MCF10A rereplic	SW480 rereplic	KB-V1 MDR tox	HT1080NT lethal	HT1080 IDH1KD tx
Cc1n[nH]c(=S)n1/N=C/c1ccc(OCc2ccc(Cl)cc2)cc1	i	12%	-10%	?	-1%	-1%
CCN(CC)CCn1c(=S)[nH]c2ccc(Cl)cc2c1=O	i	19%	29%	i	?	?
O=C(NNC(=O)c1ccccc1O)c1ccc(S(=O)(=O)Nc2ccccc2)cc1	?	0%	11µM*	?	-14%	-19%
COc1ccc(Nc2nc(-c3sc(C)nc3C)cs2)c(OC)c1	7.3µM*	?	21µM*	?	?	16µM*
Cc1nc2nc(NC(=O)C(C)(C)C)[nH]n2c(=O)c1Cc1ccccc1	i	nt	nt	i	nt	nt
CC(=O)N1CCN(S(=O)(=O)c2cccc(C(=O)OCc3ccc(F)cc3)c2)CC1	i	nt	nt	i	-13%	-11%
Cn1cc(C(=O)c2ccc(Cl)cc2Cl)cc1C(=O)N/N=C(\N)COc1ccccc1	i	?	?	?	-19%	-28%
CC(=O)c1cccc(NC(=O)c2ccc([N+](=O)[O-])o2)c1	?	4.1µM*	?	16µM*	15µM*	?
COc1ccc(NC(=O)c2noc(C(C)C)c2[N+](=O)[O-])cc1	i	?	?	i	23µM*	?
Cc1cc(C)n(-c2nc(NC(C)C)nc(NC(C)(C)C)n2)n1	i	nt	nt	i	nt	nt
Cc1ccc(CNCc2c(C(=O)O)n(Cc3ccc(C)cc3)c3cc(C)ccc23)cc1	i	nt	nt	i	nt	nt
CN(C(=O)CSc1nc2ccccc2n1CC(=O)NCc1ccc(F)cc1)c1ccc(F)cc1	i	nt	nt	i	nt	nt
CC1=C(C(=O)Nc2ccc(Cl)cc2)C(c2cccs2)n2nc(SCc3cccc(Cl)c3)nc2N1 (stereo not given)	i	nt	nt	?	nt	nt
c1ccc(-c2sc3ccccc3c2-c2ccc(OCCN3CCCC3)cc2)cc1	?	1%	4.6µM*	?	?	-11%
COc1ccc(Nc2ccc3c(c2)=NC2(CCCCC2)[N+]=3[O-])cc1	15µM*	13µM*	4µM*	?	?	?
COc1cc2c(cc1NC(=O)C(Cl)Cl)-c1ccc(NC(=O)C(Cl)Cl)cc1C2	?	24%	?	15µM*	?	13µM*
Cc1ccsc1/C=N/NC(=O)c1ccc2c(c1)OCCO2	i	-1%	-79%	i	-6%	-13%
CCN(CC)CCOC(=O)c1ccc(N/C=C(/C#N)c2nc(-c3ccc(OC)c(OC)c3)cs2)cc1	i	18µM*	23µM*	i	23µM*	-20%
COc1ccc(NC(=O)c2cccnc2)c([N+](=O)[O-])c1	16µM*	?	16µM*	?	?	?
CCCCCCOC(=O)Nc1ccc(S(=O)(=O)Nc2cccc([N+](=O)[O-])c2)cc1	i	?	-3%	21µM*	-1%	0%
CC(C)(C)c1ccc(C(=O)CCCSC2=C(C#N)C(c3ccco3)C3=C(CCCC3=O)N2)cc1 (stereo not given)	?	?	?	10µM*	?	-19%
CCCOc1ccc(C2c3c(-c4ccccc4O)n[nH]c3C(=O)N2CCCOCC)cc1OCC (stereo not given)	i	nt	nt	?	nt	nt
Cc1ccccc1C1NC(=O)c2ccccc2O1 (stereo not given)	i	0%	-5%	i	7%	2%
COc1cc2nc(N3CCCN(C)CC3)nc(NC3CCOCC3)c2cc1OC	nt	nt	nt	nt	-16%	-12%
O=C(Nc1cc(Cl)ccc1-n1cncn1)c1ccc([N+](=O)[O-])s1	?	21µM*	23µM*	?	-21%	-1%
